Source: the supplement of paper PMC8773631
Structures can show the parent of a compound that is named as a salt. ± gives the uncertainty stated by the source.

Each molecule was assayed on NCC-MFS5-C1 (assay: cell viability relative to DMSO control; higher = less growth inhibition). Details: 10 µM; treatment time: 3 days.
Protocol: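 NCC-MFS5-C1 myxofibrosarcoma cells (1x10^4 per well, 384-well) were treated on day 2 with 10 µM of each drug. On day 5, viability was read by CCK-8 absorbance at 450 nm and normalised to the DMSO control (%), n = 2.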

| Structure (SMILES) | cell viability [%] |
| --- | --- |
| COc1cc2ncnc(Nc3ccc(F)c(Cl)c3)c2cc1OCCCN1CCOCC1 [Gefitinib(ZD1839)] | 95.1 ± 3.7 |
| CC(=O)O[C@H]1C(=O)[C@@]2(C)[C@H]([C@H](OC(=O)c3ccccc3)[C@]3(O)C[C@H](OC(=O)[C@H](O)[C@@H](NC(=O)c4ccccc4)c4ccccc4)C(C)=C1C3(C)C)[C@]1(OC(C)=O)CO[C@@H]1C[C@@H]2O [Paclitaxel] | 53.9 ± 3.3 |
| Nc1cccc2c1C(=O)N(C1CCC(=O)NC1=O)C2=O (stereo not given) [Pomalidomide] | 97.7 ± 6.4 |
| O=c1c(-c2ccc(O)cc2)coc2cc(O)cc(O)c12 [Genistein] | 81.4 ± 10 |
| CC(=O)[C@]1(O)Cc2c(O)c3c(c(O)c2[C@@H](O[C@H]2C[C@H](N)[C@H](O)[C@H](C)O2)C1)C(=O)c1ccccc1C3=O [Idarubicin HCl] | 0.409 ± 0.53 |
| CO[C@H](C(=O)[C@@H](O)[C@@H](C)O)[C@@H]1Cc2cc3cc(O[C@H]4C[C@@H](O[C@H]5C[C@@H](O)[C@H](O)[C@@H](C)O5)[C@H](O)[C@@H](C)O4)c(C)c(O)c3c(O)c2C(=O)[C@H]1O[C@H]1C[C@@H](O[C@H]2C[C@@H](O[C@H]3C[C@](C)(O)[C@H](O)[C@@H](C)O3)[C@H](O)[C@@H](C)O2)[C@H](O)[C@@H](C)O1 [Mithramycin A] | 97.4 ± 4 |
| C#Cc1cccc(Nc2ncnc3cc(OCCOC)c(OCCOC)cc23)c1 [Erlotinib HCl (OSI-744)] | 81.6 ± 1 |
| NC(=O)NO [Hydroxyurea] | 71.3 ± 11 |
| CS(=O)(=O)c1ccc(C(=O)Nc2ccc(Cl)c(-c3ccccn3)c2)c(Cl)c1 [Vismodegib (GDC-0449)] | 70.2 ± 7.4 |
| CC(C)C[C@H](NC(=O)[C@H](Cc1ccccc1)NC(=O)c1cnccn1)B(O)O [Bortezomib (PS-341)] | 4.89 ± 1.4 |
| Nc1cc(C(Cl)=C(Cl)Cl)c(S(N)(=O)=O)cc1S(N)(=O)=O [Clorsulon] | 89.3 ± 2.4 |
| CN(C)/N=N/c1[nH]cnc1C(N)=O [Dacarbazine] | 82 ± 1.7 |
| O=NN(CCCl)C(=O)NC1CCCCC1 [Lomustine] | 84.1 ± 18 |
| Nc1nc2[nH]cnc2c(=S)[nH]1 [Thioguanine] | 90.3 ± 0.61 |
| CCCS(=O)(=O)Nc1ccc(F)c(C(=O)c2c[nH]c3ncc(-c4ccc(Cl)cc4)cc23)c1F [Vemurafenib (PLX4032, RG7204)] | 76 ± 3.5 |
| Nc1nc(F)nc2c1ncn2[C@@H]1O[C@H](COP(=O)(O)O)[C@@H](O)[C@@H]1O [Fludarabine Phosphate] | 104 ± 3.5 |
| CC(=O)OCC(=O)[C@@]1(O)CC[C@H]2[C@@H]3CCC4=CC(=O)CC[C@]4(C)[C@H]3C(=O)C[C@@]21C [Cortisone acetate] | 90.9 ± 9.9 |
| CCN(CC)CCOc1ccc(C(=C(Cl)c2ccccc2)c2ccccc2)cc1 [Clomifene citrate] | 85.1 ± 8.8 |
| CC1=C(CC(=O)O)c2cc(F)ccc2/C1=C\c1ccc([S+](C)[O-])cc1 (stereo not given) [Sulindac] | 103.76 ± 0.032 |
| C=CC[C@@H]1/C=C(\C)C[C@H](C)C[C@H](OC)[C@H]2O[C@@](O)(C(=O)C(=O)N3CCCC[C@H]3C(=O)O[C@H](/C(C)=C/[C@@H]3CC[C@@H](O)[C@H](OC)C3)[C@H](C)[C@@H](O)CC1=O)[C@H](C)C[C@@H]2OC [Tacrolimus (FK506)] | 93.7 ± 7.5 |

| Structure (SMILES) | cell viability [%] |
| --- | --- |
| CCCCCOC(=O)Nc1nc(=O)n([C@@H]2O[C@H](C)[C@@H](O)[C@H]2O)cc1F [Capecitabine] | 72.9 ± 5.9 |
| Fc1ccc(C(c2ccc(F)cc2)N2CCN(C/C=C/c3ccccc3)CC2)cc1 [Flunarizine 2HCl] | 114 ± 12 |
| O=C1c2c(O)ccc(O)c2C(=O)c2c(NCCNCCO)ccc(NCCNCCO)c21 [Mitoxantrone 2HCl] | -0.766 ± 0.85 |
| COc1cc(N2CCC(N3CCN(C)CC3)CC2)ccc1Nc1ncc(Cl)c(Nc2ccccc2S(=O)(=O)C(C)C)n1 | 52.7 ± 1.8 |
| CN(N=O)C(=O)NC1C(O)OC(CO)C(O)C1O (stereo not given) [Streptozotocin (STZ)] | 113 ± 27 |
| Nc1nc2n[nH]nc2c(=O)[nH]1 [Azaguanine-8] | 85.2 ± 7 |
| Nc1nc2[nH]cc(CCc3ccc(C(=O)N[C@@H](CCC(=O)O)C(=O)O)cc3)c2c(=O)[nH]1 [Pemetrexed Disodium Hydrate] | 80.7 ± 2.4 |
| CO[C@H]1C[C@@H]2CC[C@@H](C)[C@@](O)(O2)C(=O)C(=O)N2CCCC[C@H]2C(=O)O[C@H]([C@H](C)C[C@@H]2CC[C@@H](OCCO)[C@H](OC)C2)CC(=O)[C@H](C)/C=C(\C)[C@@H](O)[C@@H](OC)C(=O)[C@H](C)C[C@H](C)/C=C/C=C/C=C/1C [Everolimus (RAD001)] | 64.9 ± 4.7 |
| CC(C)(C)c1cc(NC(=O)Nc2ccc(-c3cn4c(n3)sc3cc(OCCN5CCOCC5)ccc34)cc2)no1 [Quizartinib (AC220)] | 57.8 ± 2.7 |
| O=C(/C=C/c1cccc(S(=O)(=O)Nc2ccccc2)c1)NO [Belinostat (PXD101)] | 26.9 ± 0.53 |
| C=CC(=O)Nc1cc2c(Nc3ccc(F)c(Cl)c3)ncnc2cc1OCCCN1CCOCC1 [Canertinib(CI-1033)] | 84.2 ± 5 |
| CC[C@H](Nc1ncnc2[nH]cnc12)c1nc2cccc(F)c2c(=O)n1-c1ccccc1 [CAL-101 (Idelalisib, GS-1101)] | 72.3 ± 6.2 |
| COc1ccc2[nH]c([S@@+]([O-])Cc3ncc(C)c(OC)c3C)nc2c1 [Esomeprazole Sodium] | 74.6 ± 1.4 |
| CNC(=O)c1ccc(N2C(=S)N(c3ccc(C#N)c(C(F)(F)F)c3)C(=O)C2(C)C)cc1F [Enzalutamide (MDV3100)] | 80.3 ± 7.7 |
| FC(F)(F)c1ccc(CNc2ccc(Cc3c[nH]c4ncc(Cl)cc34)cn2)cn1 [Pexidartinib (PLX3397)] | 72.5 ± 5.8 |
| C=CC(=O)Nc1cc(Nc2nccc(-c3cn(C)c4ccccc34)n2)c(OC)cc1N(C)CCN(C)C [Osimertinib (AZD9291)] | 2.66 ± 0.22 |
| Cc1nc(NC(=O)N2CCC[C@H]2C(N)=O)sc1-c1ccnc(C(C)(C)C(F)(F)F)c1 [Alpelisib] | 92.6 ± 1 |
| CCCCCCNC(=O)n1cc(F)c(=O)[nH]c1=O [Carmofur] | 81.5 ± 1.1 |
| CCC[C@@H]1C[C@@H](C(=O)N[C@@H]([C@H]2O[C@H](SC)[C@H](O)[C@@H](O)[C@H]2O)[C@@H](C)O)N(C)C1 [Lincomycin HCl] | 80.5 ± 9.3 |
| CC1(COc2ccc3c(c2)ncn3-c2ccc3cccc(N4CCC(N)CC4)c3n2)COC1 | 26.1 ± 3.3 |
